Source: PubChem BioAssay AID624330 (Southern Research Specialized Biocontainment Screening …, 2012)
In all, about 340,000 compounds went through this assay and about 2,100 (0.62%) were called active.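 How the source made its calls: active means first-screen hits whose inhibition reached a set limit at any dose in the follow-up dose series; inconclusive means inhibition above the set first-screen limit but never retested; inactive means the rest.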 Only a sample is shown. Entries with a potency or affinity are not part of this list.

Each compound was assayed against Rac GTPase-activating protein 1 (Homo sapiens) (UniProt Q9H0H5) (assay: MgcRacGAP GTPase-activating activity inhibitors, confirmation, biochemical, ADP Hunter fluorescence, primary and confirmatory (AID 624330;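 further: fluorescence reports GDP produced by GAP-driven GTP hydrolysis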)). Conditions: MgcRacGAP-stimulated Rac1 GTP hydrolysis, at 30 µM, stronger effect = higher value, GST-tagged Rac1 F28L mutant substrate.
Chain of Rac GTPase-activating protein 1 (Homo sapiens) (Q9H0H5 whole entry, looked up): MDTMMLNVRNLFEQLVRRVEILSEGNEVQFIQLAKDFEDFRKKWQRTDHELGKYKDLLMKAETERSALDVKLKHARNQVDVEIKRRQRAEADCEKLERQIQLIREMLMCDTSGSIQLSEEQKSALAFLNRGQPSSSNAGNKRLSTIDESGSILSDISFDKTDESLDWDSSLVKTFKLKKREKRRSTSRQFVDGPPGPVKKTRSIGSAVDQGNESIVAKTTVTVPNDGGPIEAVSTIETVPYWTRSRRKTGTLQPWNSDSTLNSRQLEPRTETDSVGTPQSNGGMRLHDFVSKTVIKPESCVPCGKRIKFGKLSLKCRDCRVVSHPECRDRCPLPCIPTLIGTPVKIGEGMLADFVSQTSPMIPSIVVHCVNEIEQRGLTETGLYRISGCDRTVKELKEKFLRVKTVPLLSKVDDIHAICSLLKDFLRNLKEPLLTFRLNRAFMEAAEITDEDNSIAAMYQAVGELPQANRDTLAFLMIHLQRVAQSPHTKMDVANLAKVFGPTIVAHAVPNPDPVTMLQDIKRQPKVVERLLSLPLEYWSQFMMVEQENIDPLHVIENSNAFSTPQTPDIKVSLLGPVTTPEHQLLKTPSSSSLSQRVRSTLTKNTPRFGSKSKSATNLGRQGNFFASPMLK

inhibition, inactive:
CC1CN(C(=O)CCNC(=O)c2ccc(Br)cc2)CC(C)O1 (stereo unspecified) 3.26%
Cc1ccc(OCC(=O)O)c(-n2nc3ccccc3n2)c1 9.25%
Nn1c(-c2cccc(O)c2)nnc1-c1cccc(O)c1 -0.05%
CC(C)CC(=O)NC(=S)Nc1ccc(N2CCN(C(=O)c3cccs3)CC2)cc1 9.14%
COc1cccc(NC(=O)CNCc2ccccc2)c1 1.69%
COc1ccc(CNCC(=O)Nc2cccc(S(N)(=O)=O)c2)cc1 24.6%
COC(=O)c1ccc(CNCC(=O)Nc2ccc(C(=O)OC)cc2)cc1 -0.29%
COc1ccc(CCNCC(=O)Nc2ccc(OC(F)(F)F)cc2)cc1OC 28.8%
CN1CCN(NS(=O)(=O)c2ccc(Cl)s2)CC1 13.4%
CCn1c(SCC(=O)OCc2ccccc2)nc2c1c(=O)n(C)c(=O)n2C -1.89%
CC(=O)Nc1ccc(NC(=O)c2nccnc2C(=O)O)cn1 2.3%
O=C(C(c1ccccc1)C(O)(c1ccccc1)c1ccccc1)N1CCOCC1 (stereo unspecified) -4.45%
CCNC(=S)N(CCc1c(C)[nH]c2ccccc12)Cc1cc(OC)c(OC)c(OC)c1 13.9%
O=C(CSC1=N/C(=C/c2ccc(Cl)c(Cl)c2)C(=O)N1c1ccccc1F)NC1CC1 6.1%
CN(C(=O)COC(=O)COc1ccc2ccccc2c1)c1ccccc1 5.73%
COc1ccc(OC)c(S(=O)(=O)N2CCC(C(=O)N(C)Cc3ccccc3)CC2)c1 13.1%
CCC(C)n1c(=S)[nH]c2ccccc2c1=O (stereo unspecified) 5.28%
CC1CCN(CCCn2c(=S)[nH]c3c(sc4ccc([N+](=O)[O-])cc43)c2=O)CC1 17.7%
CCC(C)n1c(SCc2ccc([N+](=O)[O-])cc2)nc2ccsc2c1=O (stereo unspecified) 2.36%
O=C(O)CCCn1c(=O)[nH]c2ccccc2c1=O 4.27%
COc1cccc(-c2cc3nc(C)cc(N4CCN(C(=O)c5ccoc5)CC4)n3n2)c1 13.9%
CCOc1ccc(/C=C(\C#N)C(=O)Nc2ccccn2)cc1 -0.14%
CCc1noc(C)c1C(=O)N1CCCC(N2CCN(c3cccc(Cl)c3)CC2)C1 (stereo unspecified) 8.33%
C/C(=N\Nc1ccc([N+](=O)[O-])cc1)c1ccc(C#N)cc1 -4.19%
C/C(=N\Nc1ccc([N+](=O)[O-])cc1)c1cccc(N)c1 1.82%
O=C(NCc1ccc(F)cc1)C1CCC(=O)N1C1CCCCC1 (stereo unspecified) -0.47%
COc1ccc(OC(=O)OCc2ccccc2)cc1 11.7%
COc1cc2c(cc1CNC[C@H]1O[C@@H](n3ccc(N)nc3=O)[C@H](O)[C@@H]1O)OCO2 6.09%
Cc1cc(CNC[C@H]2O[C@@H](n3ccc(N)nc3=O)[C@H](O)[C@@H]2O)no1 9.68%
C=CCNc1nnc(Cc2ccc(F)cc2)c(=O)[nH]1 4.71%
COc1cc2c(cc1NC(=O)c1cccc([N+](=O)[O-])c1)oc1ccccc12 1.77%
O=C(c1ccc(F)cc1)N1CCN(Cc2ccccc2)CC1 7.84%
c1ccc(CN2CCN(C(c3ccccc3)c3ccccc3)CC2)cc1 16.6%
CN(CC(=O)N1CCN(Cc2ccccc2)CC1)S(=O)(=O)c1ccc(F)cc1 -3.86%
OC(CN1CCN(Cc2ccccc2)CC1)c1ccc(F)cc1 (stereo unspecified) -1.4%
COc1ccccc1C1CCN(C(=O)c2cnn(-c3ccccc3)c2C)CC1 12.4%
O=C(Nc1ccc([N+](=O)[O-])cc1NC(=O)c1ccccc1)c1ccccc1 2.42%
CCC(=O)Nc1ccccc1N1CCN(c2ccc(F)cc2)CC1 2.63%
CCSc1nc2ccc(N3C(=O)C4C5C=CC(C5)C4C3=O)cc2s1 (stereo unspecified) -1.62%
CN1CCC(=O)N([C@H](CSc2ccc(Br)cc2)Cc2ccccc2)CC1 1.09%
COc1cc(OC)cc(C(=O)N2CCN(S(=O)(=O)c3ccc4c(c3)OCCO4)CC2)c1 9.94%
COc1cccc(/C(C)=N/Nc2ccc(S(=O)(=O)N3CCCCC3)cn2)c1 7.29%
C/C(=N\Nc1ccc(S(=O)(=O)N2CCCCC2)cn1)c1cccc(Br)c1 3.57%
CC(C)(C)OC(=O)NCCCC[C@H](NC(=O)c1nc[nH]c1C(=O)NC(c1ccccc1)c1ccccc1)C(=O)OC(C)(C)C 2.03%
CCN(C(=O)COC(=O)c1cccc(-n2cnnn2)c1)C1CCCCC1 11.8%
Cc1sc2ncn(CC(=O)N3CCN(c4ccccc4F)CC3)c(=O)c2c1S(=O)(=O)N1CCOCC1 2.91%
COc1cc(NC(N)=S)c(OC)cc1Cl 10.5%
COc1cc([N+](=O)[O-])ccc1N 0.84%
COc1ccc(-c2nnc(N)s2)cc1OC 5.29%
Cc1ccc2c(N)c(C)ccc2c1 12.7%
COc1cc(Br)c(Br)cc1N -1.7%
Cc1cc([N+](=O)[O-])ccc1N -7.8%
Cc1ccc(C)c(N)c1 6.49%
Cc1cc(Cc2ccc(N)c(C)c2)ccc1N 4.21%
O=C(CSc1nccc(=O)[nH]1)NN(c1ccccc1)c1ccccc1 11.2%
O=C(NCC(c1ccco1)N1CCN(c2ccccc2)CC1)C(=O)NC1CCCC1 (stereo unspecified) 4.87%
CCCCCN(C(=O)CCC(=O)OCc1cccc(C)c1)c1c(N)n(CCCC)c(=O)[nH]c1=O 5.1%
O=C(CSc1nnc(COc2ccccc2)n1-c1ccccc1)c1cccs1 15.1%
CCOC(=O)c1nc(C)nc(Sc2n[nH]c(-c3ccccc3)n2)c1C 9.53%
C/C(=N/OCC(=O)Nc1ccccc1)c1cccs1 6.14%
CCCCc1ccc(NC(=O)CN(C)CC(=O)Nc2ccccc2Cl)cc1 11.5%
O=c1cc(-c2ccc(Cl)c(Cl)c2)[nH][nH]1 8.61%
CCCCC(=O)N1C/C=C\C(c2ccc(OC)cc2)N(Cc2ccc(F)cc2)C(=O)C1 (stereo unspecified) 8.3%
Cc1ncc(CO)c(/C=N/Nc2ccc(C(F)(F)F)cn2)c1O 61.5%
COc1cc(/C=N/Nc2ccc(C(F)(F)F)cn2)cc(OC)c1O 13%
O=[N+]([O-])c1ccc(NN=Cc2ccc(O)cc2O)nc1 24.6%
COc1ccc(/C=N/Nc2ncc(C(F)(F)F)cc2Cl)cc1OC -7.93%
FC(F)(F)c1ccc(N/N=C/c2cccnc2)nc1 4.55%
O=C(O)c1ccc(/C=N/Nc2ccc(C(F)(F)F)cn2)cc1 13.8%
Cc1cccc(C(CC(=O)O)NC(=O)C(F)(F)F)c1 (stereo unspecified) 2.11%
C=CCN(CC=C)CCCOc1ccc(C)cc1OC 14.4%
Cc1ccc(NS(=O)(=O)c2ccc3c(c2)NC(=O)C(C)C(=O)N3)cc1C (stereo unspecified) -6.55%
CCC(Oc1ccccc1C)C(=O)N1CCCN(C)CC1 (stereo unspecified) 3.47%
COc1ccc(OC)c(/C=N/c2c(-c3ccc(O)c(OC)c3)nc3ccccn23)c1 4.63%
COc1cc(-c2nc3cnccn3c2Nc2ccc3c(c2)OCCO3)ccc1O 15.7%
Cc1cccc(C)c1Nc1c(-c2ccc(N3CCOCC3)cc2)nc2cnccn12 13.6%
COc1cc(-c2nc3cccc(C)n3c2NCC2CCCO2)ccc1O (stereo unspecified) -43.9%
COc1cc(-c2nc3cnccn3c2NC(C)(C)CC(C)(C)C)ccc1O 17%
Cc1ccc2nc(-c3ccccc3O)c(Nc3ccc4c(c3)OCCO4)n2c1 11.2%
CCOc1cc(-c2nc3ccccn3c2NCC2CCCO2)ccc1O (stereo unspecified) -4.32%
COc1cc(-c2nc3ccccn3c2/N=C/c2cccc(OC)c2O)ccc1O 10.6%
O=C1CC2(CCCC2)C(=O)N1c1ccc(S(=O)(=O)NCC2CC2)cc1Cl 5.71%
COc1ccc(OCc2nnc(SC3CCOC3=O)n2-c2ccccc2)cc1 (stereo unspecified) 11.2%
c1nnc(-c2ccc3c(c2)OCO3)o1 12.3%
CC(C)(C)C(=O)NCc1ccc(C(=O)CSc2nnc(C3CC3)n2C2CC2)s1 8.51%
C[C@]12C(=O)N(c3cccc(Cl)c3)C(=O)N1[C@@H]1c3ccccc3OC[C@@H]1[C@H]2c1ccccc1 6.88%
CCOC(=O)Cc1csc(SCC(=O)NC2CCS(=O)(=O)C2)n1 (stereo unspecified) 0.45%
Cc1cc(-c2ccc(Cl)cc2)n2nc(N)nc2n1 8.73%
COc1ccc(C/C(N)=N/OC(C)=O)cc1OC 7.14%
COc1cc(-c2nc3cnccn3c2Nc2ccccc2)ccc1O 30.3%
COc1cc(-c2nc3cnccn3c2Nc2ccc(C(C)C)cc2)ccc1O 21.9%
CCOC(=O)C(C)Sc1nc(-c2ccccc2)nc2ccccc12 (stereo unspecified) -2.03%
ON=C1CCCC2CCCCC12 (stereo unspecified) -2.9%
CC(C)CC(=O)NC(c1ccccc1)c1c(O)ccc2ccccc12 (stereo unspecified) 7.84%
CC(C)CNC(=O)CC(c1ccccc1)c1c(O)ccc2ccccc12 (stereo unspecified) 10.5%
CN(Cc1ccccc1F)C(=O)CN1c2cccc3cccc(c23)S1(=O)=O 6.24%
